Measurements as given in PubChem BioAssay (Tox21).
Inconclusive results are not listed. The source made the active and inactive calls. Unless noted, calls follow the shape of the full dose curve.

What was measured:
[1] = Nuclear factor erythroid 2-related factor 2/antioxidant responsive element (Nrf2/ARE) small molecule agonists: qHTS cell viability counter screen in human keratinocytes (AID 1919968; active = well fitted curve in the direction sought with a large enough effect in the repeat runs; an effect the other way counts as inactive or inconclusive; also: nearly all actives have a fitted effect of over 55% in size)
Summary of the method: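 Measured as CellTiter-Fluor fluorescence, this readout tracks cytotoxicity in the same wells as the ARE-luciferase screen. HaCaT reporter cells (1,500/well) received compounds after a 5 h pre-incubation and were exposed for 23 h.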

[2] = Nuclear factor erythroid 2-related factor 2/antioxidant responsive element (Nrf2/ARE) small molecule agonists: luciferase reporter gene qHTS assay in human keratinocytes (AID 1919969); also: nearly all actives have a fitted effect of over 35% in size
[3] = biological target: Gonadotropin-releasing hormone receptor (Homo sapiens) (UniProt P30968); assay: Human gonadotropin-releasing hormone receptor (GnRHR) small molecule agonists, calcium flux assay in GnRHR-HEK293 cells (AID 1920063); also: nearly all actives have a fitted effect of over 35% in size
Chain of Gonadotropin-releasing hormone receptor (Homo sapiens) (P30968 whole entry, looked up): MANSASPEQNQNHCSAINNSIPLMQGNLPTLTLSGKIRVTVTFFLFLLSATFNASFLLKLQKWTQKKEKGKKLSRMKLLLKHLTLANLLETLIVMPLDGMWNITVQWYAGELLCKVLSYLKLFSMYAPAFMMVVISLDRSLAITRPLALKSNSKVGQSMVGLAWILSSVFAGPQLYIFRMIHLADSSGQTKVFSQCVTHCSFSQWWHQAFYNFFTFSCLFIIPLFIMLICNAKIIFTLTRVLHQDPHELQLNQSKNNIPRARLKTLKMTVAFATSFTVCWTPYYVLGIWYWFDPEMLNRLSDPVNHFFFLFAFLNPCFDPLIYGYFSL
Summary of the method: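 Fluorescence kinetics (480 nm excitation, 540 nm emission; 3 min, 1 s steps) report calcium mobilisation in human GnRHR-HEK293 cells in agonist mode. Dye incubation: 1 h, 37 C.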

[4] = biological target: KiSS-1 receptor (Homo sapiens) (UniProt Q969F8); assay: Human kisspeptin (KISS1R) small molecule agonists, calcium flux assay in KISS1R-HEK293 cells (AID 1920064; active = well fitted curve in the direction sought with a large enough effect in the repeat runs; an effect the other way counts as inactive or inconclusive)
Chain of KiSS-1 receptor (Homo sapiens) (Q969F8 whole entry, looked up): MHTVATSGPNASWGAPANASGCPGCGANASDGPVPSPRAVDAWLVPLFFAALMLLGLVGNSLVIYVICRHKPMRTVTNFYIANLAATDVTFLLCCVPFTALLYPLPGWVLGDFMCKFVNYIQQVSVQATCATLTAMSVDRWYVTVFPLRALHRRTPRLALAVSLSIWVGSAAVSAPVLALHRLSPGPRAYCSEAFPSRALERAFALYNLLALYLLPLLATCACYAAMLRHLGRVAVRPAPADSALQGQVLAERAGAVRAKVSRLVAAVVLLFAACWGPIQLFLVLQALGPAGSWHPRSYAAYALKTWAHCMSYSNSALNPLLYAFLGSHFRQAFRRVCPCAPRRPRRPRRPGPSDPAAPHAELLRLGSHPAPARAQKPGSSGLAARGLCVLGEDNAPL
Summary of the method: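 Measures KISS1R agonism through calcium-sensitive dye fluorescence in stably transfected HEK293 cells, read for 3 min after pin-tool compound delivery; 15-point titrations in triplicate.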

[5] = G protein-coupled receptor (GPCR) small molecule agonists, calcium flux assay: HEK293 wild type cell line counter screen (AID 1920065)
Summary of the method: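 Readout: fluorescence at 480 nm excitation/540 nm emission, sampled at 1 s intervals for 3 min. Cells had been cultured 18 h, then dye-loaded 1 h at 37 C before compound or ATP addition.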

[6] = p53 small molecule agonists, cell-based qHTS assay with human liver microsomes (AID 1963577)
Summary of the method: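 p53RE-bla reporter cells were pre-incubated 5 h at 37 C, then treated with compounds plus human liver microsomes (0.5 mg/mL final) and NADPH (0.5 mg/mL final) for 16 h at 37 C. Beta-lactamase activity was read by LiveBLAzer fluorescence after 2 h at room temperature.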

[7] = p53 small molecule agonists, cell-based qHTS assay with rat liver microsomes (AID 1963578)
Summary of the method: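 p53RE-bla cells were exposed to compounds together with rat liver microsomes (0.5 mg/mL final) and NADPH (0.5 mg/mL final) for 16 h at 37 C, then read by LiveBLAzer beta-lactamase fluorescence after 2 h at room temperature.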

[8] = p53 small molecule agonists, cell-based qHTS assay with human liver microsomes: qHTS cell viability counter screen (AID 1963579); also: nearly all actives have a fitted effect of over 45% in size
Summary of the method: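 p53RE-bla cells (4,000/well) were pre-incubated 5 h at 37 C, then given compounds in DMSO plus human liver microsomes (0.5 mg/mL final) and NADPH (0.5 mg/mL final) for 16 h at 37 C. Viability was read by CellTiter-Glo luminescence.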

[9] = p53 small molecule agonists, cell-based qHTS assay with rat liver microsomes: qHTS cell viability counter screen (AID 1963580); also: nearly all actives have a fitted effect of over 45% in size
Summary of the method: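 HCT-116 p53RE-bla, 4,000 cells/well, 5 h pre-incubation; cpd + rat liver microsomes 0.5 mg/mL + NADPH 0.5 mg/mL (final); 16 h, 37 C; CellTiter-Glo, 30 min RT; luminescence.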

[10] = p53 small molecule agonists, cell-based qHTS assay: qHTS cell viability counter screen (AID 1963581); also: nearly all actives have a fitted effect of over 45% in size
Summary of the method: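 In the same plates used for the p53 bla reporter, HCT-116 cells given compounds for 16 h at 37 C received CellTiter-Glo; luminescence was recorded 30 min later at room temperature.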

[11] = p53 small molecule agonists, cell-based qHTS assay (AID 1963582; active = well fitted activation curve with a large enough effect in the signal ratio in the repeat runs, not every such curve was filed as active; the % refers to the signal ratio)
Summary of the method: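 Compounds are pin-transferred in DMSO onto p53RE-bla cells and incubated 16 h at 37 C. The B/G FRET beta-lactamase substrate is then applied for 2 h at RT and fluorescence recorded.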

[12] = biological target: 5-hydroxytryptamine receptor 2A (Homo sapiens) (UniProt P28223); assay: 5-hydroxytryptamine receptor 2A (HTR2A) small molecule antagonists, cell-based qHTS assay (AID 1963586); also: nearly all actives have a fitted effect of over 45% in size
Chain of 5-hydroxytryptamine receptor 2A (Homo sapiens) (P28223 whole entry, looked up): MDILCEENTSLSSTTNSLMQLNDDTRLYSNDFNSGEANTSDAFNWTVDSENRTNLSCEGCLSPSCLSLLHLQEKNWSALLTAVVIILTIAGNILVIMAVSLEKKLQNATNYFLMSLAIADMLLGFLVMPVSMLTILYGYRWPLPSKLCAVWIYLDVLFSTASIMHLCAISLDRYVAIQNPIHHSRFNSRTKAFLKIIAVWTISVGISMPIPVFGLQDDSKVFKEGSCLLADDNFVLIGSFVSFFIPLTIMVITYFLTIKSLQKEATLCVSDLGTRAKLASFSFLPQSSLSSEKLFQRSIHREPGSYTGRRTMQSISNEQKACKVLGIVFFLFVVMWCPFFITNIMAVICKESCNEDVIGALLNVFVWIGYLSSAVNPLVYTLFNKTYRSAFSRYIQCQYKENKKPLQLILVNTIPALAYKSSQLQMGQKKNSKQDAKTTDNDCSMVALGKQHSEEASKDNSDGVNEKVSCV
Summary of the method: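 Antagonist-mode intracellular calcium assay: DOI (4 nM) added after 5 min compound pre-incubation at room temperature to dye-loaded HTR2A-CHO cells. Fluorescence followed for 3 min, sampled every second.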

[13] = biological target: 5-hydroxytryptamine receptor 2A (Homo sapiens) (UniProt P28223); assay: 5-hydroxytryptamine receptor 2A (HTR2A) small molecule agonists, cell-based qHTS assay (AID 1963587); also: nearly all actives have a fitted effect of over 30% in size
Summary of the method: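 Kinetic calcium-flux fluorescence (2 min, 1 sec intervals) after compound addition in agonist mode. HTR2A-CHO cells were cultured 18 h, then dye-loaded 1 h at 37 C.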

[14] = biological target: Muscarinic acetylcholine receptor M1 (Homo sapiens) (UniProt P11229); assay: Cholinergic receptor muscarinic 1 (CHRM1) small molecule antagonists, cell-based qHTS assay (AID 1963588); also: nearly all actives have a fitted effect of over 40% in size
Chain of Muscarinic acetylcholine receptor M1 (Homo sapiens) (P11229 whole entry, looked up): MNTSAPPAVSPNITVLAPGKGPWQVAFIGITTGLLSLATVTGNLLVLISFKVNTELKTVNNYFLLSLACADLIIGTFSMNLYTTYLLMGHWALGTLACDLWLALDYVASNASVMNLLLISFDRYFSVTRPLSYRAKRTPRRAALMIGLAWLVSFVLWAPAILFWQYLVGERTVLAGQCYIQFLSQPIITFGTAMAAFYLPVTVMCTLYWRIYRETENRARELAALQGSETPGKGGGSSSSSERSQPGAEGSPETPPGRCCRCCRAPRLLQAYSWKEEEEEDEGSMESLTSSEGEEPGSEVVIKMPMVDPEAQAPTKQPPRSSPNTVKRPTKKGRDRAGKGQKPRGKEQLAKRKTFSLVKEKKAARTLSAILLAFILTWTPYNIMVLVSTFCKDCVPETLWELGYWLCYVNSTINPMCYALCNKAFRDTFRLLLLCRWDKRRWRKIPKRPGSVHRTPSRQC
Summary of the method: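 CHRM1-CHO calcium-flux assay, antagonist mode. Cells were seeded 18 h, dye-loaded 1 h at 37 C and given compound for 5 min at RT, then acetylcholine was added at 50nM. FDSS fluorescence was read 3 min; 15 concentrations, three runs.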

[15] = biological target: Muscarinic acetylcholine receptor M1 (Homo sapiens) (UniProt P11229); assay: Cholinergic receptor muscarinic 1 (CHRM1) small molecule agonists, cell-based qHTS assay (AID 1963589); also: nearly all actives have a fitted effect of over 35% in size
Summary of the method: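 Each compound was tested at 15 concentrations across three independent runs on dye-loaded CHO cells stably expressing human CHRM1, reading intracellular calcium fluorescence kinetically at 1 sec intervals.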

[16] = cAMP Responsive Elements (CRE) small molecule agonists, cell-based qHTS assay (AID 1963590)
Summary of the method: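 Cell line: CRE-bla HEK 293T; medium DMEM/10% dialyzed FBS/0.1 mM NEAA/1 mM pyruvate/25 mM HEPES; 3 h compound exposure; beta-lactamase FRET readout after 2 h substrate loading at RT.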

[17] = cAMP Responsive Elements (CRE) small molecule antagonists, cell-based qHTS assay (AID 1963591; active = well fitted inhibition curve with a large enough effect in the signal ratio in the repeat runs, not every such curve was filed as active; the % refers to the signal ratio)
Summary of the method: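 Inhibition of NKH477-driven (0.25 uM final) CRE-beta-lactamase signal in HEK293T cells, 3 h compound exposure at 37 °C, detected by FRET substrate fluorescence.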

[18] = biological target: Beta-2 adrenergic receptor (Homo sapiens) (UniProt P07550); assay: Adrenergic beta2 receptor (ADRB2) small molecule antagonists, cell-based qHTS assay (AID 1963592); also: series mostly up to about 92 µM; nearly all actives have a fitted effect of over 50% in size
Chain of Beta-2 adrenergic receptor (Homo sapiens) (P07550 whole entry, looked up): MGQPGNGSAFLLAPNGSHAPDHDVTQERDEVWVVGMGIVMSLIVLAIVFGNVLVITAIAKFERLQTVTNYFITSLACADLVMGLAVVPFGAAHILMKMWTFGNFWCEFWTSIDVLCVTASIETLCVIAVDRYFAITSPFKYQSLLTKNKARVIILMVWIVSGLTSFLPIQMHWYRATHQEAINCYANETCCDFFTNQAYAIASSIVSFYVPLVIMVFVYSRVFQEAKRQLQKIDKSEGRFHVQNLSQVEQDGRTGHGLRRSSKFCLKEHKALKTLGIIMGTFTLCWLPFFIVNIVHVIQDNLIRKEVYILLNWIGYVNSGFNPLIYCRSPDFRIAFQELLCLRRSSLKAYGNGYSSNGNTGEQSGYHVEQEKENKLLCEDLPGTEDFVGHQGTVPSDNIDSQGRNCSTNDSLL
Summary of the method: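 Cells (CHO, stable ADRB2 overexpression) incubated 18-20hr at 37C; compounds added from DMSO; agonist mix (1nM isoproterenol, 100uM IBMX, 25uM Ro-20-1724) added; 0.5hr RT; d2-cAMP and anti-cAMP-cryptate added; 1hr RT; 665/615 nm read.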

[19] = biological target: Beta-2 adrenergic receptor (Homo sapiens) (UniProt P07550); assay: Adrenergic beta2 receptor (ADRB2) small molecule agonists, cell-based qHTS assay (AID 1963593);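 also: CHO cells stably overexpressing human ADRB2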
Summary of the method: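 CHO cells stably over-expressing ADRB2 were plated overnight at 37C, then dosed with compounds plus a stimulation mix containing 100uM IBMX and 25uM Ro-20-1724 for 0.5hr at room temperature. cAMP was measured by HTRF competition, 1hr.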

[20] = biological target: D(2) dopamine receptor (Homo sapiens) (UniProt P14416); assay: Dopamine D2 receptor (DRD2) small molecule agonists, cell-based qHTS assay (AID 1963594); also: nearly all actives have a fitted effect of over 35% in size
Chain of D(2) dopamine receptor (Homo sapiens) (P14416 whole entry, looked up): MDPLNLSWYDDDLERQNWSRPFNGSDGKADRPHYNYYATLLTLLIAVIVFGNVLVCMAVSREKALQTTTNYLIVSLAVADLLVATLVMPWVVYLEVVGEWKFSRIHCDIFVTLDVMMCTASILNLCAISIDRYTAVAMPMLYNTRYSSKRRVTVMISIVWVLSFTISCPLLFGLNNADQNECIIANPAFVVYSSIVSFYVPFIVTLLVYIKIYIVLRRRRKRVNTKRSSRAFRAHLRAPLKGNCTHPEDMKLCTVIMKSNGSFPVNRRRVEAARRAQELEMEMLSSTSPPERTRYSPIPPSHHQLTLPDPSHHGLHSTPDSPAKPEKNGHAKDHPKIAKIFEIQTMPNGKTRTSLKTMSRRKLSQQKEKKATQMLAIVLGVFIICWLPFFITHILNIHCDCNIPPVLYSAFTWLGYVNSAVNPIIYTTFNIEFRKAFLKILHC
Summary of the method: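 cAMP accumulation in DRD2-HEK293 cells measured by HTRF after 1 h detection; compounds added 10 min before NKH477 (200nM […]) forskolin-analogue stimulation, 30 min at room temperature, with Ro20-1724 present at 0.1 mM final.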

Measured: Potency

CC(C)C(=O)OCCOc1ccccc1
inactive: all assays above

Cc1ccc2n[nH]nc2c1
inactive: all assays above

CC(CCO)CCc1ccccc1 (centres undefined)
inactive: all assays above

CCCCCCCCOCCC#N
inactive: all assays above

Cc1ccc(O)c([N+](=O)[O-])c1
inactive: all assays above

NCCNCCO
inactive: all assays above

Cc1cc(C)cc(N)c1
inactive: all assays above

C[C@H]1C[C@@H](O)CC(C)(C)C1
not listed: [19]
inactive: all other assays above

CCCCC(CC)COCCC#N (centres undefined)
inactive: all assays above
